PMC5540273 (PLoS ONE, 2017)

system: PIM3; details: concentration: 1 μM,replicates: in singlicate; n = 1
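Further: KINOMEscan kinase panel screen.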

Structure (SMILES) | %Inh [%]
CSc1nccc(-c2c(-c3ccc(F)cc3)ncn2CCCN2CCOCC2)n1.Cl [SB-217146] | 9
Cc1ccc(C(=O)Nc2ccc(Oc3ccc4nc(NC(=O)C5CC5)cn4c3)c(F)c2)c(=O)n1-c1ccccc1 | 0
CC(C)S(=O)(=O)N1CCN(Cc2ccc3c(c2)nc(NC(=O)c2ccsc2)n3C[C@H](O)c2ccccc2)CC1 [GW635815] | 7
CC(=O)Nc1nc2cnc(Nc3cc(NC(=O)c4cccc(CC(C)(C)C#N)c4)ccc3C)nc2s1 | 22
Cn1ccc2ncnc(Oc3ccc(NC(=O)Nc4cccc(C(F)(F)F)c4)c(Cl)c3)c21 | 15
O=C(Nc1n[nH]c2cc(-c3ccco3)ccc12)C1CC1 [SB-737447] | 22
COc1cccc(OC)c1C(=O)Nc1cccc(-c2nn3ccccc3c2-c2ccnc(Nc3cccc(F)c3)n2)c1 [GSK361065] | 13
CC(C)c1nc(-c2cccc(NS(=O)(=O)c3ccccc3)c2)c(-c2ccnc(Nc3ccc4c(c3)CN(C)CC4)n2)s1 [GSK1649598] | 18
Cn1ccc2ncnc(Oc3ccc(NC(=O)Nc4cncc(C(F)(F)F)c4)c(Cl)c3)c21 | 0
FC(F)(F)c1cc(Br)cc(Nc2nccc(-c3cnn4ncccc34)n2)c1 [GW810578] | 23
CN(c1ccc2c(c1)nc(NCc1ccc(F)cc1)n2C)c1ccnc(Nc2ccc(CS(C)(=O)=O)cc2)n1.Cl [GW813244] | 15
Cc1ccn2nc(-c3ccc(F)cc3)c(-c3ccncc3)c2c1.Cl [GW457859] | 0
OCCn1cc(-c2cnc3nnn(Cc4ccc5ncccc5c4)c3n2)cn1 | 10
COc1cc2ncn(-c3cc(OCC4CCCCC4)c(C(N)=O)s3)c2cc1OC [GSK204559] | 11
CCn1c(-c2nonc2N)nc2cncc(Br)c21 [SB-738004] | 62
CC(=O)c1c(-c2ccncc2)[nH]c(-c2ccncc2)c1C [GW493036] | 9
CCOC(=O)N1CCC(n2cnc(-c3ccc(F)cc3)c2-c2ccnc(N)n2)CC1 [SB-219952] | 1
O=C(NOCC1CC1)c1cc(Br)c(F)c(F)c1Nc1ccc(I)cc1Cl | 1
CCn1c(-c2nonc2N)nc2cncc(CNC3CCNCC3)c21.Cl [SB-747651] | 80

Structure (SMILES) | %Inh [%]
Cc1nnc(-c2ccc3occ(-c4ccc(S(C)=O)cc4)c3n2)o1 (stereo not shown) | 4
CCCC(=O)Nc1n[nH]c2ncccc12 [SB-601436] | 0
O=C(Nc1cccc(Oc2ccc3nccn3n2)c1)Nc1cccc(C(F)(F)F)c1 | 0
C[C@@H]1CCN(C(=O)N2CCCC2)C[C@@H]1N(C)c1ncnc2[nH]ccc12 | 0
c1ccc(Oc2ccc(Nc3ccnc4ccc(-c5ccccn5)cc34)cc2)cc1 [GW407034] | 0
O=c1[nH]cc(-c2ccc(O)cc2)c2sc(-c3ccncc3)cc12 [GSK1033723] | 0
CS(=O)(=O)Nc1ccc(-c2ccnc3[nH]ccc23)cc1 [GSK993273] | 12
Cc1n[nH]c2cc(Nc3ccnc(Nc4cccc(CN5CCOCC5)c4)n3)ccc12 [GW682569] | 0
O=C(Nc1ccc(Oc2ccc3nc(NC(=O)C4CC4)cn3n2)c(F)c1)c1cccn(-c2ccccc2)c1=O | 0
C[C@@H]1CNc2c(sc3ccc4nc(-c5ccc(O)cc5)ccc4c23)C(=O)N1 | 72
C[C@@H]1CNc2c(sc3ccc4nc(-c5ccncc5)ccc4c23)C(=O)N1 | 93.1
Cn1cc(-c2cccc3c(N)c(C(N)=O)nnc23)cn1 | 0
C[C@@H](Oc1cc(-n2cnc3cc(-c4cnn(C)c4)ccc32)sc1C(N)=O)c1ccccc1Cl [GSK580432] | 18
COC(=O)c1cccc(NC(=O)NC2CCN(c3ccnc(Nc4cc(OC)c(OC)c(OC)c4)n3)C2)c1 (stereo not shown) [GSK1379767] | 0
CN1CCN(CCCNc2nccc(-c3c(-c4ccc(F)cc4)nn4cc(C(N)=O)ccc34)n2)CC1 [GW622475] | 8
NC(=O)c1ccc(-c2cc3ncnc(SCC(=O)O)c3s2)cc1 | 22
C[C@@H](Oc1cc(-n2cnc3ccc(-c4ccncc4)cc32)sc1C(N)=O)c1ccccc1Cl [GSK483724] | 23
CCNCC(Cc1ccccc1)NC(=O)c1cc(Br)c(-c2ccnc3[nH]ccc23)s1.Cl.Cl (stereo not shown) [GSK1383280] | 5
